Assay outcomes from PubChem BioAssay.
An excerpt weighted towards active compounds, which were near 2.1% of everything screened.
aSyn rescue = inhibitors of alpha-synuclein toxicity in yeast; Yeast expressing alpha-synuclein, growth rescue, BacTiter-Glo, 24 h; Potency, µM (top dose mostly 46.1 µM), for the others: at the top dose growth rescue (activation), most hits filed as activators; actives 0.14% (n = 370,000); also: % of control where 0% means no effect; nearly all actives have a fitted effect of over 65% in size
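Screening used galactose-induced yeast with toxic alpha-synuclein levels, exposed to compound for 24 hr at 30 deg C. Cell growth, read with BacTiter-Glo luminescence, gave the measured signal.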
FUS yeast rescue = FUS proteinopathy suppression in yeast. actives 0.24% (n = 390,000). Potency, µM (titrated, usually from 76.6 µM), hits mostly activators. AID 1347120. S. cerevisiae FUS-expressing, growth rescue, OD600, 24 h;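 also: plate controls were DMSO vehicle for no effect and reference control for full effect; nearly all actives have a fitted effect of over 55% in size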
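Galactose (2%) drives FUS expression in yeast precultured in raffinose; seeding density OD 0.005. Test compounds incubated 24hr at 30C and 99% humidity before absorbance at 600 nm was measured.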
Abeta rescue = restores growth of yeast expressing A-beta42 peptide. yeast expressing A-beta42, growth rescue, OD600, 48 h; response scale: 0% DMSO, 100% iron-clioquinol control. Potency, µM (top dose mostly 46.1 µM), hits mostly activators. actives 0.063% (n = 410,000); also: nearly all actives have a fitted effect of over 55% in size
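Yeast A-beta toxicity model in growth medium with pinned compounds, 48 h at 30 C; growth read as absorbance at 600 nm. Normalized to FeCl3/clioquinol equimolar mix (positive) and DMSO (negative).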
TDP-43 yeast inh = inhibitors of TDP-43 toxicity in yeast; Potency, µM (doses to about 46.1 µM), for the others: top-dose growth rescue (activation), actives largely listed as activators; TDP-43 expressing yeast growth rescue, BacTiter-Glo, 24 h; actives 1.8% (n = 410,000); also: % of control where 0% means no effect; nearly all actives have a fitted effect of over 50% in size
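Cell-based yeast growth screen: TDP-43 expression induced in galactose, inoculum OD600=0.02 after raffinose pregrowth to mid-log. Read-out BacTiter-Glo luminescence at 24 hr, 30 deg C; inhibition of toxicity seen as signal increase.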
The depositor's hits bear a star; i = inactive; ? = inconclusive; / = no result given; [ ] = remark or other dose. Calls follow the shape of the dose curve; as a rule, active = well fitted curve in the direction sought with a large enough effect; inconclusive = small, poorly fitted or top-dose-only effect, or another doubt; inactive = no such curve, though single readings can be large; an effect the other way counts as inactive or inconclusive. Potency is read from the fitted curve at half-maximal effect.

SMILES	aSyn rescue	FUS yeast rescue	Abeta rescue	TDP-43 yeast inh
Cc1ccc(CNC(=O)c2oc3ccc(S(=O)(=O)N4CCC5(CC4)OCCO5)cc3c2C)cc1	3.6%	25.1µM*	i	-8.1%
COc1ccc(OC)c(C(c2nnnn2C2CCCC2)N2CCN(c3ccccc3F)CC2)c1 (stereo not drawn)	7.9%	i	i	31.6µM*
O=C(CNCc1ccccc1)Nc1ccccc1-c1ccccc1	-0.5%	i	i	-0.6%
C[C@H]1C2CC(OC(=O)NCc3ccccc3)C(C2)[C@H]2CCCCN21 (stereo partly drawn)	/	i	/	/
C/C=C\C=C\C(=O)Nc1cccc(C2=NOC3(C2)C[C@@H](C(N)=O)N(C(=O)C(c2ccccc2)c2ccccc2)C3)c1 (stereo partly drawn)	3.8%	31.6µM*	i	7.9%
CCc1ccc2nc(N3CCN(C(=O)c4ccccc4)CC3)sc2c1	/	i	i	11.2µM*
O=C(N/N=C/c1cccc(O)c1)NC1CCCCC1	3.4%	i	i	-14.1%[9.22 µM]
CCOC(=O)N(O)c1ccc(C=Cc2ccccc2)cc1	-1.7%	/	i	14.1µM*
Cc1cc(C)c(NC(=O)c2cc(C)nc3c2c(C)nn3-c2cccc(F)c2)c(C)c1	/	i	i	0.0%[9.22 µM]
COc1ccc(C2CC(c3cccs3)=NN2C(=O)CSC2=NCCS2)cc1 (stereo not drawn)	9.3%	35.5µM*	i	28.6%
O=C(NCCNc1ccc([N+](=O)[O-])cc1C(F)(F)F)c1cccc(F)c1	-3.9%	/	?	?
CCOC(=O)c1ccc(NC(=O)CCCn2c(=O)c3cccn3c3cccnc32)cc1	/	i	i	24.5%
CCn1c(SC(C)C(=O)Nc2ccc(C)cc2)nnc1-c1ccccc1 (stereo not drawn)	0.5%	/	/	/
Cc1ccc(S(=O)(=O)N2C[C@H]3[C@H]4C(=O)N(Cc5ccccc5)C(=O)[C@H]4CC(=O)[C@H]3[C@@H]2c2ccccc2Cl)cc1	-0.5%	i	i	24.8%
CC1CCCN(S(=O)(=O)c2ccc(S(=O)(=O)NC(C)c3cccs3)cc2)C1 (stereo not drawn)	11.3%	31.6µM*	i	-12.0%
NC(=S)NN=C(Cc1ccccc1)Cc1ccccc1	3.3%	i	?	15.8µM*
O=S1(=O)CCOC[C@H](Cc2ccccc2)N1Cc1ccc(Cl)cc1	18.0%	i	i	15.8µM*
CN(C(=S)NC(=O)C12CC3CC(CC(C3)C1)C2)c1ccc(O)cc1	-4.8%	i	i	17.8µM*
CC(C)CC(=O)Nc1ncc([N+](=O)[O-])s1	?	i	i	4.6%
CCSc1nc2sc3c(c2c(=O)[nH]1)CCCC3	2.5%	i	i	6.9%
Cc1ccc(Cl)c2sc(NC(=O)C3=COCCO3)nc12	-7.0%	i	i	11.2µM*
Cc1cc(N2CCN(C(=O)c3ccoc3)CC2)n2nc(-c3ccccc3)cc2n1	-0.3%	i	i	-6.8%
Cc1ccc(NC(=O)c2cc(C(C)(C)C)nn2Cc2ccccc2)cc1	-15.2%	i	i	26.5%
CCOC(=O)c1cc(C)n(CCc2ccccc2)c1C	-8.9%	i	i	7.8%
COc1ccc(-n2ncc3c2ncn2nc(-c4ccc(OC)c(OC)c4)nc32)cc1	/	i	i	?
SMILES	aSyn rescue	FUS yeast rescue	Abeta rescue	TDP-43 yeast inh
COC(=O)c1ccc(NC(=O)CCc2c(C)nn(-c3ccc(N4CCOCC4)nn3)c2C)cc1	/	i	i	24.1%
Cc1cc(C)c2c(n1)sc1c(N3CCCCC3)ncnc12	-8.7%	i	i	4.2%
CCC(Sc1nc2ncccc2o1)C(=O)Nc1cccc(C)c1 (stereo not drawn)	/	i	i	-6.3%
COc1ccc(C)c2sc(N3CCN(C(=O)c4cccc(F)c4)CC3)nc12	/	i	i	18.7%
COc1cc(/C=C/C(=O)Nc2cc(C(F)(F)F)ccc2Cl)cc(OC)c1OC	-0.5%	i	i	22.4µM*
COc1ccc(F)cc1-c1cc(NC(C)=O)c2ncc(-c3cccc(C(F)(F)F)c3)n2c1	?	?	?	22.4µM*
Nc1nc2ccccc2cc1C(=O)NCCCCc1ccccc1	-40.2%	i	?	28.2µM*
O=C(Nc1cccc(C(F)(F)F)c1)C1Cc2c(-c3ccccc3)ccnc2O1 (stereo not drawn)	?	i	?	35.5µM*
C/C(=N\NC(=S)NCc1ccccc1)c1ccco1	-12.0%	i	11.2µM*	?
CCn1c(=O)c2sccc2n2c(CCCC(=O)Nc3ccc(C)cc3)nnc12	/	i	i	23.9%
CC(C)OCCCNC(=O)CCCN1C(=O)CCn2nc(-c3cccn3C)cc21	/	i	i	4.9%
NNc1nnc(-c2ccccc2)c(-c2ccccc2)n1	3.3%	35.5µM*	i	-15.7%
O=C(Nc1nc2ccc(F)cc2s1)c1ccccn1	11.2µM*	i	?	-16.4%
COC(=O)c1ccc(S(=O)(=O)N2CCC(NC(=O)CCC3CCCC3)CC2)cc1	/	i	/	/
Cc1c(CNC(C)CCc2ccccc2)c(C(=O)O)c(C)n1Cc1ccc(F)cc1Cl (stereo not drawn)	/	i	i	9.1%
COC(=O)[C@]12C[C@H](CC(=O)N3CCSCC3)C(=O)N(Cc3ccc(Cl)cc3Cl)C1=C[C@H](C(C)C)O[C@@H]2C1CC1	/	i	/	/
Cc1cc(C(=O)CN2C(=O)c3ccccc3S2(=O)=O)c(C)n1-c1ccccc1	21.2%	?	i	?
O=[N+]([O-])c1ccc(C(c2sc3nc(-c4ccco4)nn3c2O)N2CCN(Cc3ccccc3)CC2)cc1 (stereo not drawn)	/	i	i	21.2%
S=c1nn[nH]n1C12CC3CC(CC(C3)C1)C2	-18.4%	i	i	7.94µM*
Cc1nc(Sc2nnnn2-c2ccccc2)c(C#N)c(C)c1C	0.1%	i	i	17.8µM*
Nc1c(-c2nc(-c3cccs3)no2)nnn1-c1ccc(Cl)cc1	/	i	i	0.0%
CCCCc1ccc(NC(=O)CN(C)CC(=O)Nc2ccccc2Cl)cc1	26.6%	35.5µM*	?	13.5%
CSc1nn(Cc2cccc(Cl)c2)c(N(C(C)=O)C(C)=O)c1S(=O)(=O)c1ccccc1	/	i	i	11.2µM*
CCCCN(C)c1nc(-c2ccco2)c2c(c1C#N)CC(C)(C)OC2	-38.5%	i	i	20µM*
Cc1ccc(Cc2c(-c3ccc(F)cc3)nc3c(C)cc(Br)cn23)cc1	2.8%	i	i	22.4µM*
COc1ccc(CN2C(=O)c3ccccc3C2=O)cc1C(=O)Nc1ccccc1N1CCOCC1	?	i	i	17.8µM*
O=C(c1ccc2c(=O)n3c(nc2c1)CCCCC3)N1CCN(c2cccc(Cl)c2)CC1	0.8%	?	i	35.5µM*
Cc1ccc(C(=O)Nn2c(C)nc3ccccc3c2=O)cc1C	-1.4%	i	i	11.2µM*
O=C(CC1S/C(=N\S(=O)(=O)c2ccccc2)N(c2ccccc2)C1=O)Nc1ccc(F)cc1 (stereo not drawn)	7.6%	17.8µM*	i	-2.6%
